Reference: the supplement of paper PMC12669797
Several values for one entry are separate records, joined by “and”; a condition that tells them apart may be missing. Identical values can stand only once. Counter-ions that a name gives are not always drawn. ± gives the standard deviation of the averaged measurements.

Tests used:
ES2 = test: cell viability relative to DMSO control (MTS) (fraction of DMSO control); higher = more viable cells / less growth inhibition; conditions: 10 µM; 48 h
Outline: (§1)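 After 24 h of growth in 96-well plates at 5000 cells per well, TOV-21G and ES2 clear cell carcinoma cells were treated for 48 h with a 367-compound […] library at 10 µM final concentration. Cell viability was measured by MTS assay and expressed relative to vehicle control wells as a fraction.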

TOV-21G = test: as above; conditions: 10 µM; 48 h
Outline: as §1

SMILES | cell viability (ES2) | cell viability (TOV-21G)
Nc1nc2c(nc(Sc3ccc(Cl)cc3)n2C2O[C@@H]3CO[P+](O)(S)OC3[C@@H]2O)c(=O)[nH]1 (stereo partly drawn) | 1.02 ± 0.17 | 0.856 ± 0.084
Oc1c2ccccc2c2c3c(cccc13)N=N2 | 0.721 ± 0.32 | 0.65 ± 0.023
CCOC(=O)C1=C(C)NC(=S)NC1c1cccc(O)c1 (stereo not drawn) [Monastrol] | 0.884 | 0.853
Cc1nc(Nc2ncc(C(=O)Nc3c(C)cccc3Cl)s2)cc(N2CCN(CCO)CC2)n1 [dasatinib] | 0.608 | 0.815
CCN(CC)CCNC(=O)c1c(C)[nH]c(/C=C2\C(=O)Nc3ccc(Cl)cc32)c1C | 0.254 | 0.222
COC(=O)C1=C(C)NC(C)=C(C(=O)OC)C1c1ccccc1[N+](=O)[O-] [Nifedipine] | 0.911 | 0.741
CCCC[C@@H](C)/C=C(C)/C=C(\C)C(=O)NC1=C[C@@](O)(/C=C/C=C/C=C/C(=O)NC2=C(O)CCC2=O)[C@@H]2O[C@@H]2C1=O [Manumycin A] | 1.06 | 1.61
Cc1c2oc3c(C)ccc(C(=O)N[C@@H]4C(=O)N[C@H](C(C)C)C(=O)N5CCC[C@H]5C(=O)N(C)CC(=O)N(C)[C@@H](C(C)C)C(=O)O[C@@H]4C)c3nc-2c(C(=O)N[C@@H]2C(=O)N[C@H](C(C)C)C(=O)N3CCC[C@H]3C(=O)N(C)CC(=O)N(C)[C@@H](C(C)C)C(=O)O[C@@H]2C)c(N)c1=O [Actinomycin D] | 0.584 | 0.456
CC#C[C@]1(O)CC[C@H]2[C@@H]3CCC4=CC(=O)CCC4=C3[C@@H](c3ccc(N(C)C)cc3)C[C@@]21C [Mifepristone] | 1.04 | 0.846
Nc1ncn([C@@H]2O[C@H](CO)[C@@H](O)[C@H]2O)c(=O)n1 [Azacytidine] | 0.664 | 0.779
O=Cc1ccc(N2CCOCC2)cc1O | 1.07 | 0.993
COc1ccc(Cn2ccc3ccc(C(=O)NO)cc32)cc1 | 0.928 | 0.919
C/C=C/C/C=C/CCC(=O)[C@H]1O[C@H]1C(N)=O [Cerulenin] | 1.4 | 1.03
O=c1c2ccccc2[nH]c(=S)n1CCN1CCC(=C(c2ccc(F)cc2)c2ccc(F)cc2)CC1 [Diacylglycerol kinase inhibitor II] | 1.09 | 1.13
COC(=O)c1ccc(NCc2cc(O)ccc2O)cc1 | 1.414 ± 0.0028 | 1.06 ± 0.026
Cc1cc(Nc2cc(N3CCN(C)CC3)nc(/C=C/c3ccccc3)n2)n[nH]1 | 0.534 | 0.289
Cc1cc([N+](=O)[O-])ccc1NS(=O)(=O)c1cc(Cl)ccc1Cl | 0.894 | 1.14
CCCOc1ccccc1-c1nc2[nH]nnc2c(=O)[nH]1 [Zaprinast] | 0.909 | 1.03
Fc1ccc(Cl)cc1-c1nc(Nc2ccncc2)c2nccnc2n1 | 0.645 | 1.08
CCOc1nc(NC(=O)Cc2cc(OC)ccc2OC)cc(N)c1C#N [JNK inhibitor VIII] | 1.09 | 1.12
CC(C)C(C(=O)O)N1C(=O)C(=Cc2ccc(Br)cc2)SC1=S (stereo not drawn) | 1.11 | 1.16
COc1cccc2c1C(=O)c1c(O)c3c(c(O)c1C2=O)C[C@@](O)(C(=O)CO)C[C@@H]3O[C@H]1C[C@H](N)[C@H](O)[C@H](C)O1 [Doxorubicin, HCl] | 0.312 | 0.403
COc1cc2nccc(Oc3ccc(NC(=S)NC(=O)c4ccccc4C)cc3)c2cc1OC [PDGF receptor tyrosine kinase inhibitor V] | 0.874 | 0.525

SMILES | cell viability (ES2) | cell viability (TOV-21G)
CCOC(=O)C1=C(N)Oc2ccc(Br)cc2C1C(C#N)C(=O)OCC (stereo not drawn) | 1.04 | 0.998
O=[N+]([O-])c1ccc(-c2nc(-c3ccc(F)cc3)c(-c3ccncc3)[nH]2)cc1 | 0.835 | 0.976
CCN(CC)CCCCNc1ncc2cc(-c3cc(OC)cc(OC)c3)c(NC(=O)NC(C)(C)C)nc2n1 | 0.366 | 0.915
CNCc1ccc(-c2[nH]c3cc(F)cc4c3c2CCNC4=O)cc1 | 0.686 | 0.746
CSCC[C@H](NC(=O)c1ccc(NC[C@@H](N)CS)cc1-c1ccccc1)C(=O)O | 1.55 | 1
CC(C)n1nc(-c2cc3cc(O)ccc3[nH]2)c2c(N)ncnc21 [Torkinib] | 0.417 | 0.38
O=C(Nc1ccc([N+](=O)[O-])cc1O)Nc1ccccc1Br | 0.469 | 0.605
O=C(NCCCCCCNC(=O)ON=C1CCCCC1)ON=C1CCCCC1 | 1.3 | 0.996
Cc1ncc2ccccc2c1C#N [4-cyano-3-methylisoquinoline] | 1.01 | 1
C[n+]1ccc(-c2c3nc(c(-c4cc[n+](C)cc4)c4ccc([nH]4)c(-c4cc[n+](C)cc4)c4ccc([nH]4)c(-c4cc[n+](C)cc4)c4nc2C=C4)C=C3)cc1 | 0.933 | 0.79
COc1cc2ncnc(Nc3cccc(Cl)c3)c2cc1OC | 1.04 ± 0.12 | 0.839 ± 0.24
CCN(CC)CC(=O)Nc1c(C)cccc1C [Lidocaine] | 1.1 | 1.4
C#Cc1cccc(Nc2ncnc3cc(OCCOC)c(OCCOC)cc23)c1 [erlotinib] | 0.7 | 0.487
CN(C)CCCN1c2ccccc2Sc2ccc(Cl)cc21 [chlorpromazine hydrochloride] | 0.947 | 0.868
CC[n+]1c(/C=C/N(C)c2ccccc2)n(-c2ccccc2)c2ccc(-c3nc4ccccc4s3)cc21 [Akt Inhibitor IV] | 0.308 | 0.218
O=C(CCCCCCC(=O)Nc1ccccc1)NO [vorinostat] | 0.38 | 0.388
CN(C)c1ccccc1CN1CCCN(Cc2ccccc2N(C)C)C1c1ccncc1 | 0.853 | 0.229
C1=Cc2nc1cc1nc(c(-c3ccccc3)c3ccc(cc4ccc([nH]4)c2-c2ccccc2)[nH]3)C=C1 | 0.908 | 1.19
N#C/C(=C(/N)Sc1ccccc1N)c1cccc(C(O)c2ccncc2)c1 (stereo not drawn) [MEK inhibitor I] | 0.866 | 0.898
CC[C@@]1(O)C[C@H](O[C@H]2C[C@H](N(C)C)[C@H](O[C@H]3C[C@H](O)[C@H](O[C@H]4CCC(=O)[C@H](C)O4)[C@H](C)O3)[C@H](C)O2)c2c(cc3c(c2O)C(=O)c2c(O)cccc2C3=O)[C@H]1C(=O)OC [Aclarubicin] | 0.6 | 0.385
CC(=O)N[C@@H](CSC(=O)[C@]1([C@@H](O)C(C)C)NC(=O)[C@H](C)[C@@H]1O)C(=O)O [Lactacystin] | 0.637 | 0.482
CCCCCCCCCCCCCCOc1ccc(C(=O)O)o1 | 1.21 | 0.947
CO[C@@]12[C@H](COC(N)=O)C3=C(C(=O)C(C)=C(N)C3=O)N1C[C@@H]1N[C@@H]12 [Mitomycin C] | 0.35 | 0.213

SMILES | cell viability (ES2) | cell viability (TOV-21G)
NC1=N/C(=C2/CCNC(=O)c3[nH]ccc32)C(=O)N1 [Debromohymenialdisine (DBH)] | 1.25 | 1.12
C[C@]1(O)C[C@@H](c2nc(-c3ccc4ccc(-c5ccccc5)nc4c3)c3c(N)nccn32)C1 | 0.62 | 0.875
NC(=O)NO [Hydroxyurea] | 1.21 | 0.811
O=c1cc(-c2ccccc2)oc2cc(O)c(O)c(O)c12 [Baicalein] | 0.916 | 0.821
N#CC(=C(/N)Sc1ccccc1N)/C(C#N)=C(/N)Sc1ccccc1N | 0.685 and 0.748 | 0.824 and 1.02
CCCCC[C@H](CC(=O)NO)C(=O)N[C@H](C(=O)N1CCC[C@H]1CO)C(C)C [Actinonin] | 1 | 0.848
Cn1c(=O)c2nc[nH]c2n(C)c1=O [Theophylline] | 0.452 | 0.772
CN(Cc1cnc2nc(N)nc(N)c2n1)c1ccc(C(=O)N[C@@H](CCC(=O)O)C(=O)O)cc1 [Methotrexate] | 1.16 | 0.872
CC(C)(C)c1nc2c3cc[nH]c(=O)c3c3cc(F)ccc3c2[nH]1 [JAK Inhibitor I] | 0.561 | 0.662
O=C(CCCCCN1C(=O)c2cccc3cccc(c23)C1=O)NO [Scriptaid] | 0.311 | 0.367
O=C1C(SCCO)=C(SCCO)C(=O)c2ccccc21 | 0.962 | 0.861
Cc1cccc(-c2nn3c(c2-c2ccnc4ccc(C(N)=O)cc24)CCC3)n1 | 0.988 | 1.02
C=CCNC1=C2C[C@@H](C)C[C@H](OC)[C@H](O)[C@@H](C)/C=C(\C)[C@H](OC(N)=O)[C@@H](OC)/C=C\C=C(/C)C(=O)NC(=CC1=O)C2=O | 0.541 | 0.575
NC(=O)c1ccc(I)c([N+](=O)[O-])c1 [BSI-201 (Iniparib)] | 0.778 | 1.29
NCC(=O)Nc1ccc(-n2nc(C(F)(F)F)cc2-c2ccc3c(ccc4ccccc43)c2)cc1 | 1.04 | 1.21
CC(C)[C@H](CO)Nc1nc(Nc2cccc(Cl)c2)c2ncn(C(C)C)c2n1 [purvalanol A] | 0.657 | 0.607
O=C1Cc2c([nH]c3ccc(Br)cc23)-c2ccccc2N1 [Kenpaullone] | 0.701 ± 0.11 | 0.468 ± 0.048
Cc1c(C)c2c(c(C)c1O)CCC(C)(COc1ccc(CC3SC(=O)NC3=O)cc1)O2 (stereo not drawn) [Troglitazone] | 0.835 | 1.26
Oc1nc(-c2ccc(C(F)(F)F)cc2)nc2c1CSCC2 | 0.961 | 1.1
C[C@@H]1C[C@H]2O[C@@H]2/C=C\C=C\C(=O)Cc2c(Cl)c(O)cc(O)c2C(=O)O1 [Radicicol] | 0.533 | 0.37
COC(=O)C[C@H](NC(=O)[C@H](C)NC(=O)[C@@H](NC(=O)OCc1ccccc1)C(C)C)C(=O)CF | 1.42 | 1.16
O=C1CCC(N2C(=O)c3ccccc3C2=O)C(=O)N1 (stereo not drawn) [thalidomide] | 0.958 | 0.989
CO[C@H]1C[C@@H]2CC[C@@H](C)[C@@](O)(O2)C(=O)C(=O)N2CCCC[C@H]2C(=O)O[C@H]([C@H](C)C[C@@H]2CC[C@@H](O)[C@H](OC)C2)CC(=O)[C@H](C)/C=C(\C)[C@@H](O)[C@@H](OC)C(=O)[C@H](C)C[C@H](C)/C=C/C=C/C=C/1C [Rapamycin] | 0.854 | 0.576
